Test results reported in PubChem BioAssay (EPA / NIEHS).
Where “and” joins values, the source holds several entries; their conditions need not be identical. Equal values may be shown once. Inconclusive results are not listed. The source holds several records for some structures; these can differ, active in one and inactive in another. Calls of active or inactive are those of the source. The calls were made as follows, unless noted: active = hit-call score of the fitted dose curve at least 0.9, where 1 is the maximum; inconclusive = response in the unintended direction; inactive = score below 0.9.

Tests used:
[1] = target: mouse Peroxisome Proliferator-activated Receptor gamma (PPARg), Pparg (gene 19016) (UniProt P37238); assay: ATG_mPPARg_XSP2: Attagene TRANS-FACTORIAL Multi-Species (XSP2) HepG2 Assay for mouse Peroxisome Proliferator-activated Receptor gamma (PPARg) (AID 2283830);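 also: hits are gains in reporter mRNA above DMSO so AC50 marks activation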
In short: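 HepG2 cells transiently transfected with GAL4-UAS reporter units for chimeric NR-Gal4 proteins including mouse PPARg, exposed 24 h; medium contained 3 nM 6-alpha-fluorotestosterone and 1.5 nM norgestrel. Reporter mRNA quantified by RT-PCR, HpaI digestion and capillary electrophoresis, vs DMSO.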

[2] = target: Nuclear receptor subfamily 1 group I member 2 (Mus musculus) (UniProt O54915); assay: ATG_mPXR_XSP2: Attagene TRANS-FACTORIAL Multi-Species (XSP1) HepG2 Assay for mouse Pregnane X Receptor (PXR) (AID 2283831)
In short: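 HepG2 cells transiently transfected with GAL4-UAS reporter units expressing chimeric NR-GAL4 proteins; reporter mRNA measured 24 h after dosing by RT-PCR with 6-FAM labelling and capillary electrophoresis, gain of signal relative to DMSO.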

[3] = target: zebrafish Thyroid Hormone Receptor alpha (TRa), thraa (gene 30670) (UniProt Q98867); assay: ATG_zfTRa_XSP2: Attagene TRANS-FACTORIAL Multi-Species (XSP1) HepG2 Assay for zebrafish Thyroid Hormone Receptor alpha (TRa) (AID 2283832);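 also: actives raise zebrafish TRa-Gal4 reporter transcript above DMSO baseline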
In short: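 Chimeric receptor-Gal4 activity was assessed in transfected human liver HepG2 cells 24 h after dosing, using reporter transcript levels detected by RT-PCR and capillary electrophoresis. DMSO served as baseline.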

[4] = test system: zebrafish Peroxisome Proliferator-activated Receptor gamma (PPARg), gene 557037; assay: ATG_zfPPARg_XSP2: Attagene TRANS-FACTORIAL Multi-Species (XSP2) HepG2 Assay for zebrafish Peroxisome Proliferator-activated Receptor gamma (PPARg) (AID 2283833);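 also: actives increase reporter signal over DMSO so AC50 reflects activation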
In short: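 HepG2 cells transiently transfected with GAL4-UAS reporter units expressing a zebrafish PPARg–GAL4 chimera; compound exposure 24 h. Reporter mRNA quantified by RT-PCR with fluorescent labelling and capillary electrophoresis; gain of signal fitted relative to DMSO baseline.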

[5] = test system: turtle Thyroid Hormone Receptor, alpha (TRa), gene 101949057; assay: ATG_trTRa_XSP2: Attagene TRANS-FACTORIAL Multi-Species (XSP1) HepG2 Assay for turtle Thyroid Hormone Receptor, alpha (TRa) (AID 2283834);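 also: hits raise reporter mRNA over the DMSO baseline so AC50 marks activators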
In short: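 HepG2 cells transiently transfected with multiplexed GAL4-UAS reporter units expressing chimeric NR-Gal4 proteins were dosed for 24 hours. Reporter mRNA was quantified by RT-PCR with 6-FAM labelling and capillary electrophoresis, gain of signal scored against DMSO.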

[6] = ATG_M_61_XSP2: Attagene TRANS-FACTORIAL Multi-Species (XSP2) HepG2 Assay for M61 Transcription Factor (Internal Marker) (AID 2283835; active = hit-call score of the fitted dose curve at least 0.9, where 1 is the maximum; inactive = score below 0.9;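 also: reporter mRNA of an internal background marker read by RT-PCR and capillary electrophoresis; active means a rise in signal above the DMSO baseline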)
In short: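 HepG2 cells transiently transfected with multiple GAL4-UAS reporter units; 3 nM 6-alpha-fluorotestosterone and 1.5 nM norgestrel present to stimulate androgen receptor. After 24 h compound exposure, reporter mRNA measured by RT-PCR and capillary electrophoresis fluorescence, gain-of-signal versus DMSO baseline.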

[7] = target: zebrafish Thyroid Hormone Receptor beta (TRb), thrb (gene 30607) (UniProt Q9PVE4); assay: ATG_zfTRb_XSP2: Attagene TRANS-FACTORIAL Multi-Species (XSP1) HepG2 Assay for zebrafish Thyroid Hormone Receptor beta (TRb) (AID 2283836)
In short: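 Fluorescence of labelled reporter cDNA fragments, separated by capillary electrophoresis, gives mRNA induction from exogenous NR-Gal4 chimeras in transiently transfected HepG2 cells after 24 h dosing; 3 nM 6-alpha-fluorotestosterone and 1.5 nM norgestrel included in the run.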

[8] = ATG_XTT_Cytotoxicity_XSP2: Cytotoxicity Assessment in the Attagene TRANS-FACTORIAL Multi-Species (XSP2) HepG2 Assay (AID 2283837)
In short: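 HepG2 cells, transiently transfected with multiple reporter constructs, exposed to chemical for 24 h. Cell number assessed with XTT fluorescence read-out; loss of signal fitted relative to DMSO.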

[9] = target: human Thyroid hormone Receptor alpha (TRa), THRA (gene 7067) (UniProt P10827); assay: ATG_hTRa_XSP2: Attagene TRANS-FACTORIAL Multi-Species (XSP2) HepG2 Assay for human Thyroid hormone Receptor alpha (TRa) (AID 2283838)
In short: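 HepG2 cells transiently transfected with multiplexed GAL4-UAS reporter units and exogenous NR-GAL4 chimeras; 24 h chemical exposure with 3 nM 6-alpha-fluorotestosterone and 1.5 nM norgestrel present. Reporter mRNA measured by RT-PCR, FAM labelling, HpaI digestion, capillary electrophoresis; gain-of-signal versus DMSO.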

[10] = target: frog Thyroid hormone Receptor alpha (TRa), thra-a (gene 397942) (UniProt P15204); assay: ATG_frTRa_XSP2: Attagene TRANS-FACTORIAL Multi-Species (XSP2) HepG2 Assay for frog Thyroid hormone Receptor alpha (TRa) (AID 2283839)
In short: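 HepG2 cells transiently transfected with multiplexed GAL4-UAS reporter units expressing chimeric frog TRα-Gal4; reporter mRNA read 24 h after dosing by RT-PCR, FAM-labelled primer extension, HpaI digest and capillary electrophoresis. Gain of signal fitted versus DMSO.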

[11] = target: human Thyroid hormone Receptor beta (TRb), THRB (gene 7068) (UniProt P10828); assay: ATG_hTRb_XSP2: Attagene TRANS-FACTORIAL Multi-Species (XSP2) HepG2 Assay for human Thyroid hormone Receptor beta (TRb) (AID 2283840);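 also: actives raise reporter mRNA so potency reflects agonist-like gain of signal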
In short: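 HepG2 cells were transiently transfected with GAL4-UAS multiplexed reporter units expressing chimeric NR-Gal4 proteins, dosed 24 h; reporter mRNA was quantified by RT-PCR, fluorescent labeling, HpaI digestion and capillary electrophoresis, fitted for gain of signal versus DMSO.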

[12] = test system: Sodium/Iodide Symporter (NIS), SLC5A5 (gene 6528); assay: CPHEA_Stoker_NIS_Inhibition_RAIU: CPHEA's Radioactive Iodide Uptake (RAIU) Assay for Sodium/Iodide Symporter (NIS) Inhibition, Stoker and Laws Labs (AID 2283841)
In short: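 Iodide uptake through human NIS is measured in an engineered HEK293T line. Cells take up 125I (329pM final) for 2 hours at room temperature alongside chemicals at 0.001–100uM. Retained radioactivity is counted, and the signal is expressed against DMSO controls.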

[13] = CEETOX_H295R_11DCORT_noMTC: CeeTox H295R High-throughput Steroidogenesis Assay for 11-Deoxycortisol (11DCORT), maximum tolerated concentration (MTC) filtered results only (AID 2283911; active = hit-call score of the fitted dose curve at least 0.9, where 1 is the maximum; inactive = score below 0.9); conditions: actives raise or lower the signal
In short: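 HPLC-MS/MS read-out of 11-deoxycortisol after MTBE extraction of H295R medium. Cells: forskolin 10 uM pre-stimulation 48 h, chemical 48 h, 0.1% DMSO final. Bidirectional fit vs DMSO baseline; no MTC filtering.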

[14] = CEETOX_H295R_OHPREG_noMTC: CeeTox H295R High-throughput Steroidogenesis Assay for OH-Pregnenolone (OHPREG), maximum tolerated concentration (MTC) filtered results only (AID 2283912; active = hit-call score of the fitted dose curve at least 0.9, where 1 is the maximum; inactive = score below 0.9); conditions: actives raise or lower the signal
In short: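 H295R human adrenal cells, forskolin-prestimulated (10 uM, 48 h), then exposed to test chemical in 0.1% DMSO for 48 h. 17alpha-hydroxypregnenolone in medium measured by HPLC-MS/MS after MTBE extraction; bidirectional fit versus DMSO, concentrations not MTC-filtered.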

[15] = CEETOX_H295R_OHPROG_noMTC: CeeTox H295R High-throughput Steroidogenesis Assay for OH-Progesterone (OHPROG), maximum tolerated concentration (MTC) filtered results only (AID 2283914; active = hit-call score of the fitted dose curve at least 0.9, where 1 is the maximum; inactive = score below 0.9); conditions: actives raise or lower the signal
In short: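 H295R human adrenal cells prestimulated 48 h with 10 uM forskolin, then exposed 48 h to test chemical (0.1% DMSO final). Medium 17alpha-hydroxyprogesterone extracted with MTBE, quantified by HPLC-MS/MS; bidirectional fit versus DMSO, concentrations not MTC-filtered.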

[16] = CEETOX_H295R_CORTISOL_noMTC: CeeTox H295R High-throughput Steroidogenesis Assay for Cortisol, maximum tolerated concentration (MTC) filtered results only (AID 2283916; active = hit-call score of the fitted dose curve at least 0.9, where 1 is the maximum; inactive = score below 0.9); conditions: actives raise or lower the signal
In short: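 H295R adrenal cells were pre-stimulated 48 h with 10 uM forskolin, then exposed 48 h to test chemical in 0.1% DMSO. Medium cortisol was measured by MTBE extraction and HPLC-MS/MS; bidirectional fit versus DMSO, concentrations not MTC-filtered.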

[17] = CEETOX_H295R_CORTIC_noMTC: CeeTox H295R High-throughput Steroidogenesis Assay for Corticosterone (CORTIC), maximum tolerated concentration (MTC) filtered results only (AID 2283917; active = hit-call score of the fitted dose curve at least 0.9, where 1 is the maximum; inactive = score below 0.9); conditions: actives raise or lower the signal
In short: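 H295R, 10 uM forskolin prestim 48 h → test chem (0.1% DMSO final) 48 h → media MTBE extraction → HPLC-MS/MS corticosterone. Bidirectional fit vs DMSO baseline; no MTT-based MTC filtering.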

[18] = CEETOX_H295R_DOC_noMTC: CeeTox H295R High-throughput Steroidogenesis Assay for DOC, maximum tolerated concentration (MTC) filtered results only (AID 2283918; active = hit-call score of the fitted dose curve at least 0.9, where 1 is the maximum; inactive = score below 0.9); conditions: actives raise or lower the signal
In short: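 H295R cells prestimulated 48 h with 10 uM forskolin, then exposed 48 h to test chemical (0.1% DMSO final). Medium 11-deoxycorticosterone extracted with MTBE, quantified by HPLC-MS/MS; bidirectional fit versus DMSO, concentrations not MTC-filtered.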

[19] = CEETOX_H295R_ESTRADIOL_noMTC: CeeTox H295R High-throughput Steroidogenesis Assay for Estradiol, maximum tolerated concentration (MTC) filtered results only (AID 2283919; active = hit-call score of the fitted dose curve at least 0.9, where 1 is the maximum; inactive = score below 0.9); conditions: actives raise or lower the signal
In short: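 H295R human adrenal cells pre-stimulated 48 h with 10 uM forskolin, then exposed 48 h to chemical (0.1% DMSO final). Estradiol in medium measured by HPLC-MS/MS after MTBE extraction and dansyl derivatization; bidirectional fit versus DMSO, concentrations not MTT-filtered.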

Sequence of frog Thyroid hormone Receptor alpha (TRa), thra-a (gene 397942) (P15204 whole entry, looked up, the tested form may be a part): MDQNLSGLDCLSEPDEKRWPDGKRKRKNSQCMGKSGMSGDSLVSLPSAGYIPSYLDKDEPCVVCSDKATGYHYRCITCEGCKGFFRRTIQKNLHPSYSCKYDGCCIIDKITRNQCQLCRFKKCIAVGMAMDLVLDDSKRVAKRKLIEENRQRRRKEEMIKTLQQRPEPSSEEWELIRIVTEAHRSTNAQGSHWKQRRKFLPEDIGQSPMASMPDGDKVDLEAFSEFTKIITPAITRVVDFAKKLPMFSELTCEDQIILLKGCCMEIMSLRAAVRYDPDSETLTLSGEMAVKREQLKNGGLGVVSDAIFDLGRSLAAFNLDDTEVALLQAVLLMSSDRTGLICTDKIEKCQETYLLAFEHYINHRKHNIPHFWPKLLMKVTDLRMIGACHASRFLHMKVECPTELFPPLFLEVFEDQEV
Sequence of mouse Peroxisome Proliferator-activated Receptor gamma (PPARg), Pparg (gene 19016) (P37238 whole entry, looked up, the tested form may be a part): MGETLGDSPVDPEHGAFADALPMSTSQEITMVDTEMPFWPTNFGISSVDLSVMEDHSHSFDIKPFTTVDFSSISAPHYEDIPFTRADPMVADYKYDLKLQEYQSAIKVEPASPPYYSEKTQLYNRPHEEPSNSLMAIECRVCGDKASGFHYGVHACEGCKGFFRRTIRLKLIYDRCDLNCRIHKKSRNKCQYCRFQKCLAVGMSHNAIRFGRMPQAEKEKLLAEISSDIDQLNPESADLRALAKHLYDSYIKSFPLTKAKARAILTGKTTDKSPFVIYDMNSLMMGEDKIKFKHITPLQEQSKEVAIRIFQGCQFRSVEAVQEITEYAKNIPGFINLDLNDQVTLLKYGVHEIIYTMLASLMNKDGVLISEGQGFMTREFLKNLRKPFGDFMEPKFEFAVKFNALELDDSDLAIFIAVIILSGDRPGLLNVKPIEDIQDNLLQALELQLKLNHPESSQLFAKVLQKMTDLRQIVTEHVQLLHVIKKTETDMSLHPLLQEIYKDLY
Sequence of human Thyroid hormone Receptor alpha (TRa), THRA (gene 7067) (P10827 whole entry, looked up, the tested form may be a part): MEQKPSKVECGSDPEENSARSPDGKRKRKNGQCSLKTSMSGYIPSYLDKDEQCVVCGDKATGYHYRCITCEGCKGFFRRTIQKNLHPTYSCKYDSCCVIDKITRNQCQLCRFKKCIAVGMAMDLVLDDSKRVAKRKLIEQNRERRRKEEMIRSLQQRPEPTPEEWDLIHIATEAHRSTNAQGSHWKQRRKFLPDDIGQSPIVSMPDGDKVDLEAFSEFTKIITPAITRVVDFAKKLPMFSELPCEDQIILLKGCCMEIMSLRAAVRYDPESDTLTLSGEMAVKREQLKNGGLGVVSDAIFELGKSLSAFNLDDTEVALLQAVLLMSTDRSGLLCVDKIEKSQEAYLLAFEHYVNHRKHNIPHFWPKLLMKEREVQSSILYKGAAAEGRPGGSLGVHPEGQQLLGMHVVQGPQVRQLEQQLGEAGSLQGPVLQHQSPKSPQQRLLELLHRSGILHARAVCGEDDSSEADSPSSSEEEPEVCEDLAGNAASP
Sequence of zebrafish Thyroid Hormone Receptor alpha (TRa), thraa (gene 30670) (Q98867 whole entry, looked up, the tested form may be a part): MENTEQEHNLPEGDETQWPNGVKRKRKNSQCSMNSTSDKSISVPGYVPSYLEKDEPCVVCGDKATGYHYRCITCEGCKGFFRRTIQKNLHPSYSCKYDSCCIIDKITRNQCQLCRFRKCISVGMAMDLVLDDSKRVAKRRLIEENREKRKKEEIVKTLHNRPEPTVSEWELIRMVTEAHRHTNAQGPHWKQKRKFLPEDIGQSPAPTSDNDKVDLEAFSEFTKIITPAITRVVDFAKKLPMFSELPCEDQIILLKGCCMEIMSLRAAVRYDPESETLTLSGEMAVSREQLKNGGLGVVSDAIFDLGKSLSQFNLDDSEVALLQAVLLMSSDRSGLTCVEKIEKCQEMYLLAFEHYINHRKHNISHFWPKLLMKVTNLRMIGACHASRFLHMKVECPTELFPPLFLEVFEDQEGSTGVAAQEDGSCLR
Sequence of human Thyroid hormone Receptor beta (TRb), THRB (gene 7068) (P10828 whole entry, looked up, the tested form may be a part): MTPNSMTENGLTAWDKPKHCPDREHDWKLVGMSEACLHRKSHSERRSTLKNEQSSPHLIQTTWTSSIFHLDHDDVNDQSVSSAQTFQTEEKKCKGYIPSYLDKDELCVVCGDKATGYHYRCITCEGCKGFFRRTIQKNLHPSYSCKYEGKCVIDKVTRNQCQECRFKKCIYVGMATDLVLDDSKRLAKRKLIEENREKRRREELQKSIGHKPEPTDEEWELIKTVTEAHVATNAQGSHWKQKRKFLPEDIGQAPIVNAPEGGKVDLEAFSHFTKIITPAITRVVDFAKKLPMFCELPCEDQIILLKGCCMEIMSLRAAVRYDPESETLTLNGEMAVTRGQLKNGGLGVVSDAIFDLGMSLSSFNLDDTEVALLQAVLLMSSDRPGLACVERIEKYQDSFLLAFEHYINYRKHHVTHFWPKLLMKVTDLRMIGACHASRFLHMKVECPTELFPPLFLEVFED
Sequence of zebrafish Thyroid Hormone Receptor beta (TRb), thrb (gene 30607) (Q9PVE4 whole entry, looked up, the tested form may be a part): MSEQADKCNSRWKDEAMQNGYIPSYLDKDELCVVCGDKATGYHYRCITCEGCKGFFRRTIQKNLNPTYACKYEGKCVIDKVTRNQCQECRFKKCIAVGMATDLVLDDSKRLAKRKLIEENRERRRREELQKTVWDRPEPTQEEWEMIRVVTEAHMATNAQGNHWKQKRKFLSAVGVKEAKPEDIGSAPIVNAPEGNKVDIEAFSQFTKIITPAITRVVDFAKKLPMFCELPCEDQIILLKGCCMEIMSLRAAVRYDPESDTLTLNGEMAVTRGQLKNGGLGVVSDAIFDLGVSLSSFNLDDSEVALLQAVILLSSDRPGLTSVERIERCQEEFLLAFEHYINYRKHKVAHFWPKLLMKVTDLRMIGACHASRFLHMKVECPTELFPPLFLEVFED
Sequence of Nuclear receptor subfamily 1 group I member 2 (Mus musculus) (O54915 whole entry, looked up, the tested form may be a part): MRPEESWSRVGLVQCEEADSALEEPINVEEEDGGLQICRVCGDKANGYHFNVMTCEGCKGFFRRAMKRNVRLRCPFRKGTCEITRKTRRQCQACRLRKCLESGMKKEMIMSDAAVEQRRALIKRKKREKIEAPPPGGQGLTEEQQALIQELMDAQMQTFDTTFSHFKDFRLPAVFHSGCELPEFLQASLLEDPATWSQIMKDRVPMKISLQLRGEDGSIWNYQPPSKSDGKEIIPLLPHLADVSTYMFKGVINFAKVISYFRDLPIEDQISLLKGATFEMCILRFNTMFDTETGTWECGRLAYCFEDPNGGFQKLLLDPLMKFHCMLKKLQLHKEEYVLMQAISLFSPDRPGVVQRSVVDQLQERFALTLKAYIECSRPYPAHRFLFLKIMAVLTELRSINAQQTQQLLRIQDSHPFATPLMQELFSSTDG

With COc1ccc(C(=O)c2ccccc2)c(O)c1 as the compound, how does the AC50 [1] read?
The AC50 was 78.9 µM (active) and 63.2 µM (active).

What about the AC50 [2] of the same compound?
The AC50 was 26.7 µM (active).

What about the outcome [3] of the same compound?
Its outcome is “inactive”.

And the outcome [4]?
Its outcome is “inactive”.

What about the outcome [5] of the same compound?
Its outcome is “inactive”.

What about the outcome [6] of the same compound?
Its outcome is “inactive”.

And the outcome [7]?
Its outcome is “inactive”.

What about the outcome [8] of the same compound?
Its outcome is “inactive”.

What about the outcome [9] of the same compound?
The outcome was “inactive”.

What about the outcome [10] of the same compound?
The outcome was “inactive”.

What about the outcome [11] of the same compound?
Its outcome is “inactive”.

And the outcome [12]?
The outcome was “inactive”.

With O=C(O)c1cc(O)c2ccccc2c1O as the compound, how does the outcome [12] read?
The outcome was “inactive”.

What does the source list for Oc1ccc(-c2ccccc2)c(Cl)c1?
AC50 [1]: 33.4 µM (active); outcome [2]: inactive; outcome [3]: inactive; outcome [4]: inactive; outcome [5]: inactive; outcome [7]: inactive; AC50 [8]: 85.4 µM (active); outcome [9]: inactive; outcome [10]: inactive; outcome [11]: inactive; outcome [12]: inactive

What does the source list for COc1ccc(-c2coc3cc(O)cc(O)c3c2=O)cc1?
outcome [1]: inactive; AC50 [2]: 2.51 µM (active); outcome [2]: inactive; outcome [3]: inactive; outcome [4]: inactive; outcome [5]: inactive; outcome [6]: inactive; outcome [7]: inactive; outcome [8]: inactive; outcome [9]: inactive; outcome [10]: inactive; outcome [11]: inactive; AC50 [12]: 9.92 µM (active)

With C=C1C[C@H]2[C@@H]3C=C(C)C4=CC(=O)CC[C@]4(C)[C@H]3CC[C@]2(C)[C@@]1(OC(C)=O)C(C)=O as the compound, how does the outcome [1] read?
Its outcome is “inactive”.

And the AC50 [2]?
Its AC50 is 931 nM (active) and 619 nM (active).

And the outcome [3]?
Its outcome is “inactive”.

And the outcome [4]?
Its outcome is “inactive”.

And the outcome [5]?
The outcome was “inactive”.

And the outcome [8]?
Its outcome is “inactive”.

What about the outcome [9] of the same compound?
The outcome was “inactive”.

What about the outcome [10] of the same compound?
Its outcome is “inactive”.

And the outcome [11]?
The outcome was “inactive”.

What about the outcome [12] of the same compound?
The outcome was “inactive”.

With CN(C)c1ccc2nc3ccc(=[N+](C)C)cc-3sc2c1 as the compound, how does the outcome [12] read?
Its outcome is “inactive”.

For O=C(OCc1ccccc1)c1ccc(O)cc1, which outcome [12] is on record?
Its outcome is “inactive”.

What does the source list for N#Cc1ccc(C2CCCc3cncn32)cc1 (centres undefined)?
outcome [1]: inactive; outcome [2]: inactive; outcome [3]: inactive; outcome [4]: inactive; outcome [5]: inactive; outcome [6]: inactive; outcome [7]: inactive; outcome [8]: inactive; outcome [10]: inactive; outcome [13]: inactive; outcome [14]: inactive; AC50 [15]: 2.31 µM (active); AC50 [16]: 2.52 µM (active); AC50 [17]: 1.44 µM (active); AC50 [18]: 1.98 µM (active)

For Cc1ccc([N+](=O)[O-])cc1N, which outcome [12] is on record?
Its outcome is “inactive”.

For CCCCCCCCCC[N+](C)(CCCCCCCCCC)CCC[Si](OC)(OC)OC, which outcome [12] is on record?
The outcome was “inactive”.

What does the source list for CC(C)c1ccc(O)c(C(C)C)c1?
outcome [12]: inactive; outcome [13]: inactive; outcome [14]: inactive; outcome [15]: inactive; outcome [16]: inactive; AC50 [17]: 31.2 µM (active); outcome [18]: inactive; outcome [19]: inactive
